Results as given in PubChem BioAssay (Tox21).
Records with an inconclusive call do not appear. Active and inactive are the calls of the source. Unless noted, calls follow the shape of the dose curve; as a rule, active = well fitted curve in the direction sought with a large enough effect in the repeat runs; inconclusive = weak or mixed curves; inactive = no such curve, though single readings can be large; an effect the other way counts as inactive or inconclusive.

Experiments:
[1] = qHTS assay to identify aromatase inhibitors - cell viability counter screen (AID 743084);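 also: cells stimulated with testosterone during compound exposure; nearly all actives have a fitted effect of over 55% in size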
[2] = molecular target: Aryl hydrocarbon receptor (Homo sapiens) (UniProt P35869); test: qHTS assay to identify small molecule that activate the aryl hydrocarbon receptor (AhR) signaling pathway (AID 743085);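 also: HG2L7.5c1 human HepG2 liver cells with stably integrated DRE-driven firefly reporter; series mostly up to about 70 µM; nearly all actives have a fitted effect of over 15% in size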
Aryl hydrocarbon receptor (Homo sapiens), sequence (P35869 whole entry, looked up): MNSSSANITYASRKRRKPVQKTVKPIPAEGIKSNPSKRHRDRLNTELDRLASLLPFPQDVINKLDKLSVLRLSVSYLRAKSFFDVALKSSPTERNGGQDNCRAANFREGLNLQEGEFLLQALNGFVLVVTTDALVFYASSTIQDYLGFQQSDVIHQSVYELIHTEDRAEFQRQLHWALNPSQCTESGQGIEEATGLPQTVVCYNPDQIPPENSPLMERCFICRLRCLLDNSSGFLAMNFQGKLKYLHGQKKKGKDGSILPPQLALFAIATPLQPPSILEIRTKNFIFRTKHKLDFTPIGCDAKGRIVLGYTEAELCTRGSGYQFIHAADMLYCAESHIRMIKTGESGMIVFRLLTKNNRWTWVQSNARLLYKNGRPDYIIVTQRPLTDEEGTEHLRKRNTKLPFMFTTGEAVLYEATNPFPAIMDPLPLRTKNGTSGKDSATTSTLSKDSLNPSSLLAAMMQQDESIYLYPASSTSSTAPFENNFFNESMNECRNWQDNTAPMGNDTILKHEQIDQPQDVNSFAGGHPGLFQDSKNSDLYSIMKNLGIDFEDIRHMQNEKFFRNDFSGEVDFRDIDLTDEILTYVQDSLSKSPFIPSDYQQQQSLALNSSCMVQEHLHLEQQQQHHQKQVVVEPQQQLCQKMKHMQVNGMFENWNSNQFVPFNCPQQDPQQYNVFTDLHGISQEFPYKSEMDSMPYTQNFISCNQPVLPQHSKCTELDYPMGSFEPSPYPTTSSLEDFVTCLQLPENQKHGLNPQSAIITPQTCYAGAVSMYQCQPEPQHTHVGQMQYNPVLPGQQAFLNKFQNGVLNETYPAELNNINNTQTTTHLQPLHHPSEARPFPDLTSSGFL
Summary of the method: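 Compounds were tested in HepG2 hepatocellular carcinoma cells harbouring a stably integrated luciferase gene under control of 20 DREs. Increased reporter signal after 24 h treatment at 37C was taken as AhR activation.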

[3] = qHTS assay to identify small molecule that activate the aryl hydrocarbon receptor (AhR) signaling pathway - cell viability counter screen (AID 743086);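 also: HepG2 liver cells carrying the AhR DRE luciferase reporter; series mostly up to about 70 µM; nearly all actives have a fitted effect of over 45% in size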
Summary of the method: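 HepG2-AhR-luc (HG2L7.5c1) cells, 4000/well, treated 24 h at 37 C with compound; viability measured as CellTiter-Fluor fluorescence after 30 min in the same wells as the luciferase read.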

[4] = molecular target: Peroxisome proliferator-activated receptor gamma (Homo sapiens) (UniProt P37231); test: qHTS assay to identify small molecule agonists of the peroxisome proliferator-activated receptor gamma (PPARg) signaling pathway (AID 743094; active = well fitted activation curve with a large enough effect in the signal ratio in the repeat runs, not every such curve was filed as active; the % refers to the signal ratio)
Peroxisome proliferator-activated receptor gamma (Homo sapiens), sequence (P37231 whole entry, looked up): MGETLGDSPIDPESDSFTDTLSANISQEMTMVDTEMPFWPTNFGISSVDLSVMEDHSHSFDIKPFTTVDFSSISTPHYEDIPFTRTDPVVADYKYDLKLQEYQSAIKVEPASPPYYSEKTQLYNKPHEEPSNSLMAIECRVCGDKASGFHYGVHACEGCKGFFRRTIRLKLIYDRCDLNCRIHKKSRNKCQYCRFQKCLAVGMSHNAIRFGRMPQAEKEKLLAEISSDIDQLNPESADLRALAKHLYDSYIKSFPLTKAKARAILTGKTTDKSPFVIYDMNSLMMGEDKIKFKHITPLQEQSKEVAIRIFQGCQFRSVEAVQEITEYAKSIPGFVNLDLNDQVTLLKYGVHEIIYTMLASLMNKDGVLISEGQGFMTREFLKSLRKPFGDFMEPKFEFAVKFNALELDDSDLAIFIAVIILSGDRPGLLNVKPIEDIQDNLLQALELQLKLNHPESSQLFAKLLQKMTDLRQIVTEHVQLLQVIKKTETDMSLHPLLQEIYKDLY
Summary of the method: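 Cell-based bla reporter, HEK293H background, PPARg-driven UAS. Pre-incubation 5 h, 37C, 5% CO2. Compound 17 h, 37C. Substrate 1 h RT; fluorescence.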

[5] = molecular target: Peroxisome proliferator-activated receptor gamma (Homo sapiens) (UniProt P37231); test: qHTS assay to identify small molecule antagonists of the peroxisome proliferator-activated receptor gamma (PPARg) signaling pathway (AID 743191; calls by dose curve; also: series mostly up to about 63 µM; nearly all actives have a fitted effect of over 30% in size)
Summary of the method: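 GeneBLAzer PPARg UAS-bla HEK293H cells, 5 h post-plating, exposed to compounds 17 h at 37C. LiveBLAzer B/G FRET substrate added for 1 h at room temperature; beta-lactamase reporter read by fluorescence intensity.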

[6] = qHTS assay to identify small molecule antagonists of the peroxisome proliferator-activated receptor gamma (PPARg) signaling pathway - cell viability counter screen (AID 743194); also: nearly all actives have a fitted effect of over 55% in size
Summary of the method: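 Cytotoxicity counter screen in PPARg-bla HEK293H cells, same wells as reporter assay. Compounds plus 50 nM rosiglitazone (final) for 17 h at 37 C, then viability read by CellTiter-Glo luminescence.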

[7] = qHTS assay for small molecule agonists of the antioxidant response element (ARE) signaling pathway (AID 743202; active = well fitted activation curve with a large enough effect in the signal ratio in the repeat runs, not every such curve was filed as active; the % refers to the signal ratio)
Summary of the method: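 HepG2 ARE-bla reporter line, 2,000 cells/well; 5 h preincubation 37 C/5% CO2; compound (DMSO) 16 h 37 C; B/G FRET substrate 2 h RT; fluorescence intensity.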

[8] = qHTS assay for small molecule agonists of the antioxidant response element (ARE) signaling pathway - cell viability counter screen (AID 743203; calls by dose curve; also: nearly all actives have a fitted effect of over 55% in size)
Summary of the method: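 Measured in the same wells as the beta-lactamase ARE reporter, this read-out is CellTiter-Glo luminescence from HepG2 ARE-bla cells given compounds for 16 hrs.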

[9] = qHTS assay for small molecule activators of the heat shock response signaling pathway - cell viability counter screen (AID 743209); also: nearly all actives have a fitted effect of over 50% in size
Summary of the method: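 Same-well multiplex: after 2.5 h room-temperature incubation with LiveBLAzer B/G substrate and fluorescence reading, CellTiter-Glo reagent was added to HSE-bla HeLa cells that had received compound for 5 h at 37 C; luminescence read after 30 min.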

[10] = qHTS assay for small molecule activators of the heat shock response signaling pathway (AID 743210; active = well fitted activation curve with a large enough effect in the signal ratio in the repeat runs, with a control signal flat, not every such curve was filed as active; the % refers to the signal ratio;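 also: HeLa cells with beta-lactamase reporter driven by heat shock elements; series mostly up to about 63 µM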)
Summary of the method: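 Beta-lactamase reporter read-out: FRET substrate fluorescence after 2.5 h at RT, following 5 h compound treatment at 37 C of HeLa cells carrying HSE-driven bla reporter; quantitative HTS format.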

[11] = qHTS assay to identify small molecule agonists of the peroxisome proliferator-activated receptor delta (PPARd) signaling pathway - cell viability counter screen (AID 743211); also: nearly all actives have a fitted effect of over 55% in size
Summary of the method: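 Counter screen for cytotoxicity run in parallel with the PPARd reporter screen. Beta-lactamase reporter HEK293H cells exposed to compounds 17 h; ATP-based CellTiter-Glo luminescence quantified viability.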

[12] = qHTS assay to identify small molecule antagonists of the peroxisome proliferator-activated receptor delta (PPARd) signaling pathway - cell viability counter screen (AID 743213); also: nearly all actives have a fitted effect of over 50% in size
Summary of the method: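 PPARd-bla HEK293H cells were treated with compounds plus agonist L165041 (300 nM final) for 17 h at 37 C. Viability was then read in the same wells by CellTiter-Glo luminescence after 30 min at room temperature.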

[13] = qHTS assay to identify small molecule agonists of the farnesoid-X-receptor (FXR) signaling pathway - cell viability counter screen (AID 743218); also: nearly all actives have a fitted effect of over 45% in size
Summary of the method: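 Readout: CellTiter-Glo luminescence, 30 min RT, multiplexed after the FXR-bla FRET reading. HEK 293T FXR-UAS-bla cells received compound 5 h post-plating and were incubated 16 h at 37 C.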

[14] = molecular target: Vitamin D3 receptor (Homo sapiens) (UniProt P11473); test: qHTS assay to identify small molecule agonists of the vitamin D receptor (VDR) signaling pathway (AID 743222; calls by dose curve)
Vitamin D3 receptor (Homo sapiens), sequence (P11473 whole entry, looked up): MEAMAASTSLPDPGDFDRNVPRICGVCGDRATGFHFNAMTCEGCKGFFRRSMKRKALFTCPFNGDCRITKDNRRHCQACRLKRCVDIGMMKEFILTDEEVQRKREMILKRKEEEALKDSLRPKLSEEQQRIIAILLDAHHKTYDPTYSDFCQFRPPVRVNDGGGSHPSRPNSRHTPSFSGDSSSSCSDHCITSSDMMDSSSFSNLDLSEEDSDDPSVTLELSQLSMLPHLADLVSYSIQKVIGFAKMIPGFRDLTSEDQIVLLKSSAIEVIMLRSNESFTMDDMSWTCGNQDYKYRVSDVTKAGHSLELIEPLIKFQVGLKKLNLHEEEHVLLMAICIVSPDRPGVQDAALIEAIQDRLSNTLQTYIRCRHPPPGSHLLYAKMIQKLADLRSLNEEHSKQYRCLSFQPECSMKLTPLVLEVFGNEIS
Summary of the method: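 Following 4 h attachment at 37C, VDR-bla cells (2,000 per well) received DMSO-dissolved compounds or controls. After 16 h incubation, LiveBLAzer B/G FRET substrate was added and fluorescence read 2 h later at room temperature.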

[15] = molecular target: Vitamin D3 receptor (Homo sapiens) (UniProt P11473); test: qHTS assay to identify small molecule antagonists of the vitamin D receptor (VDR) signaling pathway (AID 743223; active = well fitted inhibition curve with a large enough effect in the signal ratio in the repeat runs, not every such curve was filed as active; the % refers to the signal ratio)
Summary of the method: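 Cells carrying a VDR-driven beta-lactamase reporter (VDR-bla) were co-treated with compound and 3 nM final 1alpha,25-dihydroxyvitamin D3 for 16 h at 37C; reporter activity was measured as FRET substrate fluorescence after 2 h at room temperature.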

[16] = molecular target: Peroxisome proliferator-activated receptor delta (Homo sapiens) (UniProt Q03181); test: qHTS assay to identify small molecule agonists of the peroxisome proliferator-activated receptor delta (PPARd) signaling pathway (AID 743212; calls by dose curve)
Peroxisome proliferator-activated receptor delta (Homo sapiens), sequence (Q03181 whole entry, looked up): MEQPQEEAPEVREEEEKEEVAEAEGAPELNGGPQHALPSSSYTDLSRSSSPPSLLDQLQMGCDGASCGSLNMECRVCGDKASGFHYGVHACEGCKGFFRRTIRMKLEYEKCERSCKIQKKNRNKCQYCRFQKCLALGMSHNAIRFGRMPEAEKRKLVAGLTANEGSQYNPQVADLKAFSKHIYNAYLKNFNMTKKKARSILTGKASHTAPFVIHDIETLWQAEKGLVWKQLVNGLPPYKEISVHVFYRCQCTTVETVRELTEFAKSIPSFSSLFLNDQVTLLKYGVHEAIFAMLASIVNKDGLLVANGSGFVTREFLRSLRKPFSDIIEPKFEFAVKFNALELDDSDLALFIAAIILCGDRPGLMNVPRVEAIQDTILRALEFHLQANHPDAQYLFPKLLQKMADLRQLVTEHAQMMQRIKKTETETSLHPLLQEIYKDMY
Summary of the method: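 Read-out: beta-lactamase FRET fluorescence after 2 h room-temperature incubation with LiveBLAzer B/G substrate. Cells were HEK293H carrying a UAS-bla reporter for PPARd, treated at 37 C with DMSO-dissolved compounds.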

[17] = molecular target: Peroxisome proliferator-activated receptor delta (Homo sapiens) (UniProt Q03181); test: qHTS assay to identify small molecule antagonists of the peroxisome proliferator-activated receptor delta (PPARd) signaling pathway (AID 743215; active = well fitted inhibition curve with a large enough effect in the signal ratio in the repeat runs, not every such curve was filed as active; the % refers to the signal ratio;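 also: cells stimulated with agonist L165041 at 300 nM final during compound exposure; series mostly up to about 62 µM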)
Summary of the method: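 Fluorescence from cleaved LiveBLAzer B/G FRET substrate (2 h, room temperature) reports PPARd-driven beta-lactamase in HEK293H UAS-bla cells. Cells had been treated 17 h at 37 C with compound plus 300 nM final L165041.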

[18] = qHTS assay to identify small molecule antagonists of the farnesoid-X-receptor (FXR) signaling pathway - cell viability counter screen (AID 743221; active = well fitted cell-killing curve with a large enough effect in the repeat runs, not every such curve was filed as active; also: nearly all actives have a fitted effect of over 50% in size)
Summary of the method: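 Multiplexed counter screen: viability of FXR-bla HEK 293T cells under agonist stimulation by chenodeoxycholic acid (50 uM, final) and test compound for 16 h at 37 C, measured by CellTiter-Glo luminescence in the reporter wells.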

[19] = molecular target: Bile acid receptor (Homo sapiens) (UniProt Q96RI1); test: qHTS assay to identify small molecule antagonists of the farnesoid-X-receptor (FXR) signaling pathway (AID 743217; active = well fitted inhibition curve with a large enough effect in the signal ratio in the repeat runs, not every such curve was filed as active; the % refers to the signal ratio)
Bile acid receptor (Homo sapiens), sequence (Q96RI1 whole entry, looked up): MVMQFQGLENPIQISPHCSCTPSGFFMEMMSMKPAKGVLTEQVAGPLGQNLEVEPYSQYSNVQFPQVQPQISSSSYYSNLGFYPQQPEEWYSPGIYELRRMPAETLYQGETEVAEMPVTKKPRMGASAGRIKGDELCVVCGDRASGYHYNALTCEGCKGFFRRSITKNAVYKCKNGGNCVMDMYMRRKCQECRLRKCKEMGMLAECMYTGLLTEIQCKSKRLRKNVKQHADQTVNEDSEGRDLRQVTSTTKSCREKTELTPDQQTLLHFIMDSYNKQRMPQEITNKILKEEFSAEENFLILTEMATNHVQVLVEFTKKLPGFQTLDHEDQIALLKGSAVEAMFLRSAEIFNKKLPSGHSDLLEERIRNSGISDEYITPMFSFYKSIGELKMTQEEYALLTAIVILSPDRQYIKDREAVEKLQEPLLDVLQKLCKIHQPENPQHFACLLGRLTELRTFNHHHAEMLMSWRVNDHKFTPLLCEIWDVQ
Summary of the method: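 FRET fluorescence after 2 h room-temperature LiveBLAzer loading gives the readout. Prior step: FXR-bla HEK 293T cells, seeded and incubated 5 h, received test compounds plus 50 uM final CDCA for 16 h at 37 °C.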

[20] = molecular target: Bile acid receptor (Homo sapiens) (UniProt Q96RI1); test: qHTS assay to identify small molecule agonists of the farnesoid-X-receptor (FXR) signaling pathway (AID 743220; active = well fitted activation curve with a large enough effect in the signal ratio in the repeat runs, not every such curve was filed as active; the % refers to the signal ratio)
Summary of the method: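 FXR-UAS-bla HEK 293T cells carrying a UAS-driven beta-lactamase reporter were plated for 5 h at 37C/5% CO2, then exposed to DMSO-dissolved Tox21 10K compounds for 16 h at 37C. A LiveBLAzer B/G FRET substrate was loaded for 2 h at room temperature before fluorescence reading.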

Measured: Potency

O=[N+]([O-])c1ccc(/C=C/c2ccc([N+](=O)[O-])cc2S(=O)(=O)O)c(S(=O)(=O)O)c1
not listed: [16] | [17] | [18] | [19] | [20]
inactive: all other assays above

COS(C)(=O)=O
not listed: [19] | [20]
inactive: all other assays above

CC(O)COCC(C)O (stereo not given)
inactive: all assays above

O=C(O)c1ccc2c(c1)C(=O)OC2=O
not listed: [12] | [16] | [17] | [18]
inactive: all other assays above

CCCCCC(N)=O
not listed: [12] | [18] | [19] | [20]
inactive: all other assays above

OCC(CO)(CBr)CBr
not listed: [14] | [15]
inactive: all other assays above

CCC(O)OC(O)CC (stereo not given)
not listed: [16] | [17] | [19] | [20]
inactive: all other assays above

Cc1ccc(S(N)(=O)=O)cc1
not listed: [12] | [17] | [18] | [19]
inactive: all other assays above
